# Screening data from PubChem BioAssay.
# A selection: hits, their analogues and other compounds. The true share with any hit is near 3.8%.
# aDG glyco act: increases alpha dystroglycan glycosylation; Pro5-aDG cells, alpha-DG glycosylation AlphaScreen (IIH6); 0% Pro5, 100% B10-LARGE cell signal; activation, % at 10 µM; hit rate 0.22% among 360,000;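 active means activation of at least 8% versus controls, or a plate z-score of at least 8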;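 further: Pro5 are CHO cells carrying HIG-tagged alpha-DG that lacks glycosylation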
# Yeast superoxide: yeast age-related superoxide inhibition as caloric restriction mimetic; S. cerevisiae aged cells, superoxide DHE fluorescence; active compounds read low; superoxide response (% of plate mean), % at 10 µM; hit rate 0.18% among 330,000; AID 2690;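 active means superoxide response under a set limit, about three screen SD below normal, cut at about 65% in these data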;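 further: yeast aged for seven days with compound at 30 °C before DHE staining; 100% = average MFI of all compound-treated wells on the plate with controls excluded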
# MPTP block: blocks calcium-induced mitochondrial swelling; isolated mouse mitochondria, Ca2+ swelling absorbance, 30 min; inhibition, % at 10 µM; hit rate 1.4% among 360,000;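 active means inhibition of 50% or more, scaled per plate between neutral and stimulator controls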;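 further: 0% = DMSO wells given calcium and 100% = 1 mM EGTA wells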
# FAS-TE inh: blocks the thioesterase domain of human fatty acid synthase. recombinant FAS-TE, OMFH fluorogenic substrate, fluorescence endpoint. inhibition, % at 15 µM. hit rate 0.67% among 360,000;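 active means compounds whose normalised, plate-corrected inhibition of enzyme fluorescence in the single-dose primary screen is 50% or more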;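 further: 0% = DMSO with enzyme and 100% = substrate without enzyme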
# Target sequence (P49327 whole entry, looked up, the tested form may be a part): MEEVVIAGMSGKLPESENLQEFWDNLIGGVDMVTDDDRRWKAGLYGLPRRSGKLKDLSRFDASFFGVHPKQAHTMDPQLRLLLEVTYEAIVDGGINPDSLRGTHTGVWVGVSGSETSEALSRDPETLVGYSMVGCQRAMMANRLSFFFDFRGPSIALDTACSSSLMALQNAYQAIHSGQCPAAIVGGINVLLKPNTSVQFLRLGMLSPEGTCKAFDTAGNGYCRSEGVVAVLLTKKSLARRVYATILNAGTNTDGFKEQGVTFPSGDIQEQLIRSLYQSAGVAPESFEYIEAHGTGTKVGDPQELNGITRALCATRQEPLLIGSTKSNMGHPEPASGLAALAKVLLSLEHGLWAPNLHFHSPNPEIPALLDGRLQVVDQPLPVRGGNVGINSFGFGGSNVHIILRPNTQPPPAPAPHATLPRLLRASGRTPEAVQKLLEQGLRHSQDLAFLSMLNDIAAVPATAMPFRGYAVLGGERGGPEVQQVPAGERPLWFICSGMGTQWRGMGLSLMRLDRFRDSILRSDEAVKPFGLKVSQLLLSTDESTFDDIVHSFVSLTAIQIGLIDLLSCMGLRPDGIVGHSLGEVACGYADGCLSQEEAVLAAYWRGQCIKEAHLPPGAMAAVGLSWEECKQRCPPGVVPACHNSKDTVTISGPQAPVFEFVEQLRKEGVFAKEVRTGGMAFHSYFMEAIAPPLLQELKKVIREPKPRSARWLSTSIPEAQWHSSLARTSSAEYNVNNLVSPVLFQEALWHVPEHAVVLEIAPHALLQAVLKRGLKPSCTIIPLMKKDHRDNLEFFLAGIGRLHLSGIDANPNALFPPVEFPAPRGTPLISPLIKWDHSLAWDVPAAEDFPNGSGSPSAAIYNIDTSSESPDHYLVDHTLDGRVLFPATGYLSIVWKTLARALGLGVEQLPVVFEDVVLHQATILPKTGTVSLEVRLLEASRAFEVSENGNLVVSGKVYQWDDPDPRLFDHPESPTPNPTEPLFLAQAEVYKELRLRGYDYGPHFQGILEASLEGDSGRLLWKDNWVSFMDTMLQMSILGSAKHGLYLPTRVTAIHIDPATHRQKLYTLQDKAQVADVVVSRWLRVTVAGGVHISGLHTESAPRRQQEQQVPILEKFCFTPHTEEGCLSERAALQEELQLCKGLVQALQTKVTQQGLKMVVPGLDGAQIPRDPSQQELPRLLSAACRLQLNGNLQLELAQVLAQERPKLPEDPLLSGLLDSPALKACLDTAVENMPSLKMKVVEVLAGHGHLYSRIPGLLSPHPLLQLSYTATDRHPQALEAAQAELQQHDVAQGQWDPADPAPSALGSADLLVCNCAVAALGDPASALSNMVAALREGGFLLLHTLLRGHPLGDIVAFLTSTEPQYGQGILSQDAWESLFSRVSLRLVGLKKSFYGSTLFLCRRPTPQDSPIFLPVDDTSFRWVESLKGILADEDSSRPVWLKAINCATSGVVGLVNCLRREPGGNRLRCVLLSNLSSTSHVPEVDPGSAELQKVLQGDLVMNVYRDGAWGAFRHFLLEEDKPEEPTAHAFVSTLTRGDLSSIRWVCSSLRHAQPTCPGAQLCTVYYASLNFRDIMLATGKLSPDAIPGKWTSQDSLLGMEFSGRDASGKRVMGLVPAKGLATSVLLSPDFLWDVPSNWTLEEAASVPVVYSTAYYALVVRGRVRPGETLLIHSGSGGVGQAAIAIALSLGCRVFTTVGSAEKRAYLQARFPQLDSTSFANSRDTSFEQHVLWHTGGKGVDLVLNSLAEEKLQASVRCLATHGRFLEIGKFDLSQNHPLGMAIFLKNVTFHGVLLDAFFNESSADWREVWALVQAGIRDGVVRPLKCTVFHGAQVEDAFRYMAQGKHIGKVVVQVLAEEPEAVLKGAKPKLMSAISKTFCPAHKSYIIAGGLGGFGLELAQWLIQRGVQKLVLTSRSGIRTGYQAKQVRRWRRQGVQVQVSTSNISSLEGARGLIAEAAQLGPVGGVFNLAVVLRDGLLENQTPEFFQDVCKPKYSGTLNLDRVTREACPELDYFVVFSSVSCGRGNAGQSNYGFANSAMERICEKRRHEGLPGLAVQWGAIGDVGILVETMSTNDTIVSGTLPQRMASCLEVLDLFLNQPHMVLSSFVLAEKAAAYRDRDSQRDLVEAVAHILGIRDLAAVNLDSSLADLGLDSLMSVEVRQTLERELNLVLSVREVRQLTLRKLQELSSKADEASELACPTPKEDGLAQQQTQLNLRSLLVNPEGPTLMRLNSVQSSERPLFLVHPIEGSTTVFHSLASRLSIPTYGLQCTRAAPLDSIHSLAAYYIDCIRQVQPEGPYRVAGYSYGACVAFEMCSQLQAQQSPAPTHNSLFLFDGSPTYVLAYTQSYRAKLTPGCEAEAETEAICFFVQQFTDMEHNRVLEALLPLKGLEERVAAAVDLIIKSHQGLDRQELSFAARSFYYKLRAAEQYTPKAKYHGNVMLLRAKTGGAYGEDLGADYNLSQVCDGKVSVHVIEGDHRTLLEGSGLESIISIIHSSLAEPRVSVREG
# Mot1-301 SUMO: inhibitors of SUMOylation pathway: yeast Mot1-301 growth rescue; hit rate 1% among 320,000; S. cerevisiae Mot1-301 growth rescue, ATP luminescence, 38.5C; percent above DMSO median, 100 means doubled; growth rescue, % at 18.8 µM; AID 2716;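 active means every valid replicate shows activation above 250% relative to neutral control wells; inactive means the rest, any valid replicate at or below 250%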;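 further: OY570 slx delta 5 strain wells were the positive control but not used for scaling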
# Cardio protect: protects H9c2 cardiomyocytes from peroxide injury | hit rate 0.63% among 360,000 | AID 588492 | protection from H2O2 cell death, % at 20 µM | H2O2 injury protection, ATPLite, 2 h;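 active means compounds giving at least 50% protection of heart cells from peroxide-induced death in the single-dose screen, raw or plate-pattern-corrected value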;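 further: 0% = DMSO wells with peroxide and 100% = DMSO wells without peroxide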
# * = called active by the depositor; / = not tested or not shown; + = active, no number.
SMILES,aDG glyco act,Yeast superoxide,MPTP block,FAS-TE inh,Mot1-301 SUMO,Cardio protect
COc1cc(/C=C2/CC/C(=C/c3ccc(O)c(OC)c3)C2=O)ccc1O,0,104,15,-5,-18,70*
CCCCN1CC(COCc2ccccc2)Oc2cccc(OCCN3C(=O)[C@@H]4[C@H](C3=O)C3C=C[C@H]4C3)c2S1(=O)=O (some centres not stated),0,/,1,21,/,71*
CCOC(=O)C(C)/C(C)=N/NC(=O)c1cc2ccccc2cc1O (configuration not stated),0,97,2,-11,-16,61*
COc1cc(Br)c(/C=C/c2ccc3cccc(O)c3n2)cc1OC,-1,94,0,7,14,19
C[C@H](NC(=O)c1ncn2c1C(=O)N(C)CC2)C(=O)OC(C)(C)C,0,/,-1,-9,/,-2
CN1c2ccccc2-c2nc3ccccc3n2C1c1ccccn1 (configuration not stated),0,100,0,0,/,8
CCOc1ccc(C(C(=O)NCC2CCCO2)N(Cc2cccs2)C(=O)c2snc(C(N)=O)c2N)cc1 (configuration not stated),0,124,-1,4,-2,68*
COc1ccc(C2/C=C\CN(C(=O)c3ccc(C)cc3)[C@H](Cc3ccccc3)C(=O)N2Cc2ccc(F)cc2)cc1 (some centres not stated),1,106,-1,39,3,85*
O=C(Nc1ccc(F)cc1F)c1ccc2ncsc2c1,0,79,0,-4,335*,2
COc1ccc(C(C)=O)cc1COC(=O)CSCC(=O)Nc1ccc(C)cc1,0,83,-1,-2,-4,2
COC(=O)c1ccccc1NC(=O)c1nc2nc(C)cc(C)n2n1,0,90,0,-4,-4,61*
Cc1cc(C)n(/N=C/c2c[nH]c3ccccc23)c(=O)c1C#N,0,128,-1,-4,296*,5
Cc1ccc(C(=O)c2ccccc2C(=O)Nc2ccccc2)cc1,0,99,0,-6,0,0
N#CCCn1c(SCC(=O)c2c[nH]c3ccccc23)nc2ccccc21,0,100,-1,-9,164,51*
O=C(COc1ccc(Cl)cc1Cl)OCC(=O)c1ccc[nH]1,0,103,1,-2,20,6
C[C@@H]1CN([C@H](C)CO)C(=O)CCCn2cc(nn2)CO[C@H]1CN(C)S(=O)(=O)c1ccc2ccccc2c1,0,/,0,-9,/,-14
CCCNC(=O)c1ccc2c(=O)c(O)c(-c3ccsc3)[nH]c2c1,0,81,2,-3,-2,51*
COC(=O)C1=CO[C@@H](O[C@@H]2O[C@H](CO)[C@@H](O)[C@H](O)[C@H]2O)C2C1CC(O)O[C@H]2C (some centres not stated),0,108,-2,-9,9,0
C[C@@]12C(=O)Nc3ccccc3C(=O)N1[C@H]1c3cc(Cl)ccc3OC[C@@H]1[C@@H]2c1ccccc1,0,95,0,47,228,0
CN(CC(=O)Nc1ccccc1Cl)C(=O)CCc1nc2ccccc2c(=O)[nH]1,0,87,0,-6,-19,64*
COc1cc(S(=O)(=O)N2CCN(C)CC2)c(OC)cc1Cl,0,103,0,-3,-5,2
CC(=O)N1CCN(C(=O)CCc2nc3ccccc3c(=O)[nH]2)CC1,0,109,-8,-6,-13,61*
Cc1ccc(NC(=O)c2nc[nH]c2C(=O)NCCCCCCNC(=O)c2[nH]cnc2C(=O)Nc2ccc(C)cc2)cc1,0,119,1,3,-14,81*
O=C(c1[nH]c(C(F)(F)F)nc1-c1ccccc1)N1CCc2ccccc2C1,0,/,1,-7,/,1
CC1CCN(S(=O)(=O)c2ccc3c(c2)c(=O)c(C(=O)N2CCOCC2)cn3C)CC1,0,83,-2,-13,16,2
SMILES,aDG glyco act,Yeast superoxide,MPTP block,FAS-TE inh,Mot1-301 SUMO,Cardio protect
Cc1ccc(NC(=S)NC(CO)C(O)c2ccc([N+](=O)[O-])cc2)cc1 (configuration not stated),0,96,-1,18,-7,-2
O=CNc1cc(-c2ccc(C(=O)NC3CC3)cc2)cn2c(-c3ccccc3)cnc12,1,/,0,40,/,72*
COc1ccc(C(=O)O)c(OC)n1,0,106,1,-6,313*,8
COc1ccccc1NC(=O)c1ccc(N2CC3CC(C2)c2cccc(=O)n2C3)c(NC(=O)c2ccncc2)c1 (configuration not stated),0,87,-1,-3,-6,6
O=C(CN(C(=O)c1csnn1)c1cccc(F)c1)NC1CCCC1,0,105,1,-4,137,2
O=C(N/N=C/c1ccc([N+](=O)[O-])s1)c1ccccc1Br,5.6*,107,0,-4,-25,-11
N/C(Cc1ccc(Cl)c(Cl)c1)=N\OC(=O)c1cccs1,0,107,0,26,324*,-20
COc1ccccc1OC(C)C(=O)Nc1nc(-c2ccc(S(=O)(=O)N3CCOCC3)cc2)cs1 (configuration not stated),0,79,4,46,3,15
COc1ccc(-c2cc(C(=O)NCC(c3ccccc3)N(C)C)c3ccccc3n2)cc1OC (configuration not stated),0,90,1,4,522,22
Nc1ccn([C@@H]2O[C@H](C(=O)N[C@H](COC=O)Cc3ccccc3)[C@@H](O)[C@H]2O)c(=O)n1,0,/,0,-18,/,4
N#Cc1ccccc1NC(=O)Nc1cccc(Cl)c1,0,100,2,-6,-20,0
O=S(=O)(Nc1cc(Sc2ncn[nH]2)c(O)c2ccccc12)c1ccccc1,0,/,1,-14,/,-16
C=CCc1cccc(/C=N/NC(=O)CNc2cccc3ccccc23)c1O,0,107,48,27,115,33
CC/C(C)=N/Nc1cccc([N+](=O)[O-])c1,0,95,3,6,275*,-7
CCN(C(=O)COC(=O)c1cccc2ccccc12)c1c(N)n(Cc2ccccc2)c(=O)[nH]c1=O,0,/,-1,-6,/,-7
COc1ccc2[nH]c(=O)c(CNC3CCCCC3)cc2c1,0,108,-9,-5,-10,57*
CCCCc1cc(=O)oc2cc(O)ccc12,0,103,3,-2,-9,52*
COc1cccc(-c2nnc3sc(-c4ccccn4)nn23)c1,0,119,2,4,138,88*
CCOc1cc2[nH]c(=S)n(CCC(=O)NC3CCCCC3)c(=O)c2cc1OCC,0,/,0,-12,/,1
CCN(CC)c1ccc(/C=N/NC(=O)CNC(=O)C2COc3ccccc3O2)c(O)c1 (configuration not stated),2,111,2,3,174,66*
